Results reported in PubChem BioAssay AID1851 (National Center for Advancing Translational Sciences (NCATS), 2009).
Out of some 16,000 compounds screened, about 2,600 (16%) were called active. Inconclusive results (about 20%) are left out. Calls come from the whole dose curve; as a rule, active = well fitted curve in the direction sought with a large enough effect; inconclusive = small, poorly fitted or top-dose-only effect, or effect the other way; inactive = no such curve, though single readings can be large or run the other way. A selection follows.
% is set by controls: 0 for no effect and ±100 for the full control effect.

What follows are compounds tested against Cytochrome P450 2D6 (Homo sapiens) (UniProt P10635) (assay: Cytochrome panel assay with activity outcomes). Conditions: recombinant CYP, pro-luciferin dealkylation, luminescence, p450-cyp2d6; series mostly up to 57.1 µM.
Sequence of Cytochrome P450 2D6 (Homo sapiens) (P10635 whole entry, looked up): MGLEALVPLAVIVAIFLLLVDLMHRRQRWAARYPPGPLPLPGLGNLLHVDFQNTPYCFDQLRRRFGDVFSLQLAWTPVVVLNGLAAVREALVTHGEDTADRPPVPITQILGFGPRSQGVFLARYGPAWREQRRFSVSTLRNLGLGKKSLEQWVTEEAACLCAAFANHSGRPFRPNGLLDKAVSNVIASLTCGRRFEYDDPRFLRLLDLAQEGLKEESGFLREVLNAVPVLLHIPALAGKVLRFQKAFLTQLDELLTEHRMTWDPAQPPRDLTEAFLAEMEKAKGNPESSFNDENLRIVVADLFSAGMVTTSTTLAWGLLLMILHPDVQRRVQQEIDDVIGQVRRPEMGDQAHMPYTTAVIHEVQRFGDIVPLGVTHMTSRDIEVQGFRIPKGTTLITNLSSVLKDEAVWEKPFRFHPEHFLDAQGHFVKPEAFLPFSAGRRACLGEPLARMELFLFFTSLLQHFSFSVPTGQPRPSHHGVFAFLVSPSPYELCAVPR
Procedure: The P450 gene superfamily is involved in the metabolism and clearance of xenobiotics. This assay used various human CYP P450 isozymes to measure the dealkylation of various pro-luciferin substrates to luciferin. The luciferin is then measured by luminescence after the addition of a luciferase detection reagent. Pro-luciferin substrate concentration in the assay was equal to its KM for its CYP P450 isozyme. Inhibitors and some substrates limit the production of luciferin, and decrease measured luminescence.
NCGC Assay Protocol Summary:
1, Reagent, 2 uL, Isozyme and Pro-Luciferin
2, Library compounds, 23 nl, 40 uM to 0.24 nM dilution series
3, Controls, 23 nl, Isozyme specific inhibitor
4, Reagent, 2 uL, NADPH regeneration solution
5, Incubation time, 60 min, Isozyme specific temperature
6, Reagent, 4ul, Detection reagent
7, Incubation time, 20 min, Isozyme specific temperature
8, Detection, 1 sec, ViewLux luminescent read
The luciferase-based P450-GloTM Screening Systems were obtained from Promega (Madison, WI) for CYP 1A2 (V9770), CYP 2C9 (V9790), CYP2 C19 (V9880), CYP 2D6 (V9890), and CYP 3A4 Luciferin-PPXE (V9910) and were adapted for 1,536-well microplates and an automated protocol. The control compounds furafylline for 1A2 (F124), sulfaphenazole for CYP 2C9 (S0758), ketoconazole for CYP 2C19 (K1003), quinidine for 2D6 (Q3625), and ketoconazole for 3A4 (K1003) were purchased from Sigma Aldrich (St. Louis, MO). Recombinant P450 enzymes were obtained from baculovirus constructs expressed in insect cells (BD/Gentest).
Medium-binding white solid Kalypsys plates used. Mixtures kept on ice. 1A2: 10 nM 1A2, 100 uM Luc-ME, 100 mM KPO4; 2C9: 10 nM 2C9, 100 uM Luc-H, 25 mM KPO4; 2C19: 5 nM 2C19, 10 uM Luc-H EGE, 50 mM KPO4; 2D6: 5 nM 2D6, 30 uM Luc-ME EGE, 100 mM KPO4; 3A4: 10 nM, 25 uM Luc-PPXE. All amounts are reflected in their final concentration, working concentration is 2x.
NADPH regeneration solution: 1.3 mM NADP+, 3.3 mM glucose-6-phosphate, 3.3 mM MgCl2, 0.4 U/mL glucose-6-phosphate dehydrogenase for all isozymes, 200 mM KPO4 for 3A4. Mixture prepared at RT but kept on ice during automated run.
RT incubation in auxilliary plate hotel for 1A2, 2D6, and 3A4; 37C for 2C9 and 2C19.
Keywords: P450, CYP1A2, CYP2C19, CYP2C9, CYP2D6, CYP3A4, Luciferase, MLSMR, MLSCN, NIH Roadmap, qHTS, NCGC
With O=C1CCCN1CC(O)CS(=O)(=O)c1ccccc1 (centres undefined) the AC50 was “inactive”. For N#Cc1c(NC(=O)CCC(=O)O)ccc2ccccc12, the activity, negative = inhibition was 7.11% [at 11.4 µM] (inactive). CCOc1cc(C#N)c(NC(=O)c2cccnc2)cc1OCC was tested, and the AC50 was “inactive”. With CO[C@@H]1/C=C\CC(=O)N[C@@H](C)C(=O)OC[C@@H](OC)[C@H](C)/C=C\CC(=O)OC[C@H]1C the activity, negative = inhibition was 10.8% [at 11.4 µM] (inactive). For CN(C)S(=O)(=O)Oc1ccccc1C(=O)Nc1cccc(C(F)(F)F)c1, the AC50 was “inactive”. COc1ccc(C(NC(=O)c2ccc(-c3ccccc3)cc2)c2ccccc2)cc1 (centres undefined) was tested, and the AC50 was “inactive”. In the case of CCOc1cc2c(C)cc(=O)oc2cc1Cl, the AC50 is reported as “inactive”. For O=C(CCn1nc(-c2ccc(Cl)cc2)ccc1=O)NCc1ccccn1, the AC50 was “inactive”. CCOc1ccc(OCCOCCN2CCc3ccccc3C2)cc1 was tested, and the AC50 was 1120 nM (active). For COc1c(N2CCN(C(=S)Nc3ccc(F)cc3)C(C)C2)c(F)cc2c(=O)c(C(=O)O)cn(C3CC3)c12 (centres undefined), the AC50 was “inactive”. CCn1c(=N)c(S(=O)(=O)c2ccc(F)cc2)cc2c(=O)n3ccccc3nc21 was tested, and the AC50 was 794 nM (active). In the case of COc1cnc(NS(=O)(=O)c2ccc(N)cc2)nc1, the AC50 is reported as “inactive”. Cn1c(=N)c(S(=O)(=O)c2ccc(F)cc2)cc2c(=O)n3ccccc3nc21 was tested, and the AC50 was 3160 nM (active). With CN(Cc1ccco1)c1cc(-c2cccc(C#N)c2)ncn1 the AC50 was “inactive”. With C=CCN1CCN(c2nc3ccccc3nc2C#N)CC1 the AC50 was 1260 nM (active). Cc1cc(N)n(-c2ccccc2)n1 was tested, and the AC50 was “inactive”. With O=C1CCCc2ccccc2N1Cc1cccc(Cl)c1 the AC50 was “inactive”. For COc1cccc(Nc2ncc3ncc(=O)n(CCC#N)c3n2)c1, the AC50 was “inactive”. NC[C@@H](O)CSCc1ccc(Cl)cc1 was tested, and the AC50 was 3160 nM (active). With COc1cc(OC)c2c(c1)C(=O)c1cc(OC)cc(OC)c1C2=O the AC50 was “inactive”. Cc1ccccc1C(=O)NN(C)c1nc2ccccc2nc1C(F)(F)F was tested, and the AC50 was “inactive”. CCCOc1ccc(C(=O)CCNc2ccc(C)c(Cl)c2)cc1 was tested, and the AC50 was “inactive”. In the case of C=CC1=C(C(=O)O)N2C(=O)[C@@H](NC(=O)/C(=N\OCC(=O)O)c3csc(N)n3)[C@@H]2SC1, the AC50 is reported as “inactive”. In the case of Cc1ccc(NC(=O)CSCC(=O)Nc2ccc(N3CCOCC3)c(Cl)c2)cc1, the AC50 is reported as 14100 nM (active). In the case of Cc1nc(S(=O)(=O)c2cccc(Cl)c2)nc2c1CCC2, the AC50 is reported as “inactive”. For CCOc1ncnc2c1oc1nc(CC(C)C)c3c(c12)CC(C)(C)OC3, the AC50 was “inactive”. CN(C)CCO[C@](C)(c1ccccc1)c1ccccn1 was tested, and the activity, negative = inhibition was -17.4% [at 25.6 µM] (inactive). In the case of CCOC(=O)CN(c1ccccn1)S(=O)(=O)c1ccccc1, the AC50 is reported as “inactive”. CCSC[C@@H](N)C(=O)O was tested, and the activity, negative = inhibition was -5.75% [at 11.4 µM] (inactive).
